D2 PAM-1: HTS Assay for Positive Allosteric Modulators of the Human D2 Dopamine Receptor: Primary Screen for Potentiators | D(2) dopamine receptor (Homo sapiens), P14416 | HEK293 T-REx D2, calcium flux, EC20 dopamine potentiation | potentiation, % at 10 µM | actives 0.34% (n = 340,000) | AID 485347, 2010;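 active = potentiation over 3 SD above the plate norm, cut at about 30% in these data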; also: 0% is about no effect
Target sequence (P14416 whole entry, looked up): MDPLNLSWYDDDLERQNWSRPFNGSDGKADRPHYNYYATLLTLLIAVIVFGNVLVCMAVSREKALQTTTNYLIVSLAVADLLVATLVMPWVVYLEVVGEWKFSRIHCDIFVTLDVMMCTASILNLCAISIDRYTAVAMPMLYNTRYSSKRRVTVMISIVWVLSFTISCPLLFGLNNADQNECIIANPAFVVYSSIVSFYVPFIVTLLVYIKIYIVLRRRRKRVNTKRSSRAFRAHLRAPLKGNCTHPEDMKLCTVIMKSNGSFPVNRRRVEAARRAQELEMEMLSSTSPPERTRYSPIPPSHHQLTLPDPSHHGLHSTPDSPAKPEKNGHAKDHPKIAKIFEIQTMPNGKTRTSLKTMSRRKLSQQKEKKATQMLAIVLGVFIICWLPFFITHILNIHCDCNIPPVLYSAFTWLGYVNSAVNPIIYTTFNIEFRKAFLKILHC
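Potentiation of an EC20 dopamine calcium response measured kinetically over 180 s, after a preceding 180 s compound-only read flagging agonists. Cells: inducible Hek293 Trex D2 line, 4000/well, cultured overnight at 30 C before dye loading.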
D2 antag: HTS Assay for Allosteric Antagonists of the Human D2 Dopamine Receptor: Primary Screen for Antagonists. HEK293 TREx D2 cells, calcium flux, dopamine EC80. AID 485344, 2010. inhibition, % at 10 µM. D(2) dopamine receptor (Homo sapiens), P14416. actives 2% (n = 340,000); in the data active = inhibition above about 30%; inactive = below that, where a call was filed; also: 0% is about no effect
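Cells plated overnight at 30 C with tetracycline; no-wash calcium dye, 30–90 min RT; 10 s baseline; compound pinned; 180 s read; EC80 dopamine added; another 180 s read.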
D2 PAM-2: Beta-Arrestin HTS for Positive Allosteric Modulators of the Human D2 Dopamine Receptor: Potentiators | actives 0.23% (n = 360,000) | D(2) dopamine receptor (Homo sapiens), P14416 | potentiation, % (concentration not given with the values) | DiscoveRx D2 beta-arrestin cells, luminescence, 90 min; 100% = 57 uM dopamine signal; in the data active = potentiation above about 50%; inconclusive = mostly about 30% to 49%
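PathHunter beta-arrestin assay in DiscoveRx D2 cells. Compounds were added with an EC20 of dopamine (50 nM final) for 90 min at 37 deg C. Luminescence was read 1 h after detection reagent, with 57 uM dopamine as the EC100 control.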
D2 ag-1: HTS Assay for Allosteric Agonists of the Human D2 Dopamine Receptor: Primary Screen for Agonists. HEK293 T-REx D2 cells, calcium flux agonist mode. AID 485358, 2010. D(2) dopamine receptor (Homo sapiens), P14416. activation, % at 2 µM. actives 0.53% (n = 340,000);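 active = activation over 3 SD above normal in the single-dose calcium agonist read, cut at about 30% in these data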; also: 0% is about no effect
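Tetracycline-induced HEK293 T-REx cells with force-coupled D2 receptor, plated overnight at 30 C, loaded with no-wash calcium dye. After a 10 s baseline, compound was pin-added and calcium flux read kinetically for 180 s; calcium rises flagged agonists.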
D2 ag-2: Beta-Arrestin HTS for Positive Allosteric Modulators of the Human D2 Dopamine Receptor: Agonists. D(2) dopamine receptor (Homo sapiens), P14416. DiscoveRx PathHunter D2 beta-arrestin, luminescence, 90 min; 100% = 57 uM dopamine signal. activation, % (concentration not given with the values). actives 0.084% (n = 360,000); in the data active = activation above about 40%; inconclusive = between about 15% and that limit
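DiscoveRx PathHunter D2 beta-arrestin cells (2,100/well) attached overnight, then compound-stimulated 90 min at 37 C in HBSS/10 mM HEPES/0.1% Tween-20 buffer; beta-galactosidase complementation read by luminescence after 1 h at ambient temperature. Dopamine 57 uM final (EC100) as control.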
D3 ag: qHTS of D3 Dopamine Receptor Agonist: D3 Dopamine Receptor B-arrestin Agonist Confirmatory Assay; shares compounds with D2 ag-1; DiscoveRx D3 beta-arrestin cells, luminescence, 90 min; Potency, µM (highest dose often 76.9 µM), for the others: top-dose activation, actives largely listed as activators; actives 4% (n = 2,300); AID 720506, 2013;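 also: potency is read from the fitted curve at half-maximal effect; 100% = dopamine control response; nearly all actives have a fitted effect of over 70% in size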
D2 ag-3: qHTS of D3 Dopamine Receptor Agonist: D2 Dopamine Receptor B-arrestin Agonist Counterscreen; shares compounds with D2 ag-1; DiscoveRx PathHunter D2 beta-arrestin, luminescence, 90 min; response scale: percent relative to full dopamine signal; Potency, µM (titrated, usually from 76.9 µM), inactives show at the highest dose activation, hits mostly activators; actives 5.9% (n = 2,300); AID 720507, 2013; also: potency is read from the fitted curve at half-maximal effect; % of control where 0% means no effect; nearly all actives have a fitted effect of over 70% in size
The depositor's hits bear a star; ? = inconclusive; · = no result given. Hits are enriched below; roughly 2.4% of the tested compounds scored in any of these assays. Unless noted, calls follow the shape of the dose curve; as a rule, active = well fitted activation curve with a large enough effect; inconclusive = small, poorly fitted or top-dose-only effect; inactive = flat fitted curve, though single readings scatter.

SMILES	D2 PAM-1	D2 antag	D2 PAM-2	D2 ag-1	D2 ag-2	D3 ag	D2 ag-3
Cc1cccc(Nc2nc(N)c([N+](=O)[O-])c(N3CCCC(C)C3)n2)c1 (stereo not given)	18	13	-28	1	-8	·	·
COc1cc2[nH]c3c(=O)n4c(nc3c2cc1OC)SCCC4	7	6	14	1	0	7%	-3%
COc1ccccc1C(=O)N1CCC(N2CCN(c3ccccc3)CC2)CC1	-23	69*	-6	78*	?	?	?
CCCCCCc1cc2cc(S(=O)(=O)c3ccc(Cl)cc3)c(=O)oc2cc1O	-6	·	3	·	2	·	·
O=C(NCc1cccnc1)C(=O)NCC(c1ccco1)N1CCN(c2ccccc2F)CC1 (stereo not given)	-21	-18	6	63*	41*	-4%	?
CN1CCN(C(=O)N2c3ccccc3C=Cc3ccccc32)CC1	-18	-11	-10	54*	-1	-4%	-4%
O=C(c1nc2nc(-c3cccs3)cc(C(F)(F)F)n2n1)N1CCN(Cc2ccccc2)CC1	-11	5	19	65*	-1	-7%	1%
O=C(CCCN1CCOCC1)c1ccc2c(c1)OCCO2	2	-7	-22	0	1	·	·
COc1cc(CN2CCN(c3ccccc3F)CC2)c([N+](=O)[O-])cc1OC	-13	11	-4	37*	0	?	27%
O=S(=O)(c1ccc(-c2ccon2)s1)N1CCN(c2ccncc2)CC1	12	-3	-9	0	-5	·	·
c1ccc(-c2ccccc2OCCCN2CCOCC2)cc1	13	10	-15	0	-1	·	·
O=C(c1ccccc1)[C@@H]1[C@@H](C(=O)c2ccc(F)cc2)[C@@]2(C(=O)Nc3ccccc32)[C@H]2c3ccccc3C=CN12	-20	-5	1	57*	-4	-4%	0%
O=c1cc(CN2CCN(c3ccc(O)cc3)CC2)nc2scc(-c3ccccc3)n12	-7	8	-1	28	10	35µM*	18%
CC(=O)N(c1ccc2oc(=O)sc2c1)S(=O)(=O)c1ccccc1	4	0	?	-1	2	·	·
COc1ccc(CCNC(=O)c2c(O)nc3ccccn3c2=O)cc1OC	0	·	·	0	·	·	·
COCCNc1nc2c(c(=O)n(C)c(=O)n2C)n1Cc1cccc(C)c1	8	-6	1	1	1	·	·
O=C(NCC(c1ccco1)N1CCN(c2ccccc2F)CC1)c1ccco1 (stereo not given)	-10	54*	8	32*	?	?	?
CC(C)CC(=O)N1CCC(N2CCN(c3ccccc3)CC2)CC1	6	-6	?	0	?	·	·
Nc1nc(CN2CCN(c3ccccn3)CC2)nc(Nc2ccc(F)cc2)n1	-24	73*	17	74*	?	-8%	?
Fc1cccc(CN2CCN(c3ncccn3)CC2)c1	-29	83*	55*	77*	80*	?	1.4µM*
COc1ccc(S(=O)(=O)N2CCC(N3CCN(c4ccccc4OC)CC3)CC2)cc1	-20	-15	-13	37*	1	-8%	7%
CC1CCN(S(=O)(=O)c2ccc(NC(=O)CN3CCN(c4ccccc4)CC3)cc2)CC1	-29	59*	9	45*	?	2.2µM*	?
O=S(=O)(c1ccc(OC(F)(F)F)cc1)N1CCC(c2nnnn2-c2ccc(F)cc2)CC1	8	·	·	1	·	·	·
Cc1nc2ccccc2c(=O)n1/N=C/c1ccccc1O	-2	-15	-4	0	-7	·	·
CCOc1ccccc1N1CCN(CC(O)COc2ccc3c(C)cc(=O)oc3c2)CC1 (stereo not given)	-14	65*	-6	55*	13	-4%	14%
SMILES	D2 PAM-1	D2 antag	D2 PAM-2	D2 ag-1	D2 ag-2	D3 ag	D2 ag-3
COC(=O)C1CCN(C(=O)CSc2nc3ccc(OC)cc3[nH]2)CC1	11	2	-19	2	-1	·	·
CN(C)c1ccc(/C=N/N(CCO)C2=NS(=O)(=O)c3ccccc32)cc1	0	-7	-19	6	-9	6%	-1%
COc1ccc(NC(=O)CC2C(=O)N(c3ccc(F)cc3)C(=O)N2Cc2ccc3c(c2)OCO3)cc1 (stereo not given)	-3	·	·	0	·	·	·
O=C(NCCN1CCN(c2ccccc2)CC1)c1ccccc1F	-28	72*	-17	79*	?	?	15%
O=C(Nc1ccccc1)Nc1cccc(NC(=O)Nc2ccccc2)c1F	0	-29	0	0	1	·	·
O=C(NCc1ccc2c(c1)OCO2)C1CC(=O)N(CCc2ccc(F)cc2)C1 (stereo not given)	-4	8	-2	0	-2	·	·
Nc1nonc1-n1nnc(C(=O)N/N=C/c2cccs2)c1-c1ccc2c(c1)OCO2	18	7	10	20	-2	-6%	0%
c1ccc(CCN=C2CCCc3c2[nH]c2ccccc32)cc1	-23	58*	8	77*	13	?	?
O=C(c1ccco1)N1CCN(Cc2ccccc2Br)CC1	-31	78*	?	76*	?	?	50µM*
O=C(NCCc1ccc(Cl)cc1)C1CCN(c2cnccn2)CC1	-3	0	2	-1	1	·	·
CCn1c(SCc2nc3sc(C(=O)O)c(C)c3c(=O)[nH]2)nc2ccccc21	3	-10	6	2	-1	·	·
COc1ccccc1C(=O)N(Cc1nc(-c2ccc(Cl)cc2)no1)C(C)C	-17	-5	-3	51*	3	-1%	19%
COc1ccc(C2=NOC3(CC(=O)N(c4ccc5ccccc5c4)C3=O)C2)c(OC)c1 (stereo not given)	3	14	5	6	1	5%	1%
Cc1ccc(Cn2cc(CCC(=O)NC3CCC(C)CC3)c3ccccc32)cc1 (stereo not given)	3	·	·	0	·	·	·
Cc1ccc(CN(C(=O)COc2ccc(C(C)(C)C)cc2)C2CCS(=O)(=O)C2)o1 (stereo not given)	2	·	·	6	·	·	·
CC(CCc1ccccc1)NCc1ccncc1 (stereo not given)	-23	64*	0	68*	?	?	?
O=C(c1nc(-c2ccc(Cl)cc2)n2c1CCCCC2)N1CCN(c2ccccc2)CC1	0	·	·	-1	·	·	·
O=C(O)c1cccc(-n2c(/C=C/c3cccc([N+](=O)[O-])c3)nc3ccccc3c2=O)c1	10	11	1	0	-2	·	·

Assay outcomes as filed in PubChem BioAssay.
